Our source for the Potency values is PubChem BioAssay (NCATS).

Results filed as inconclusive are left out. Entries that show only a call come without a potency. Calls of active or inactive are those of the source. Calls come from the whole dose curve; as a rule, active = well fitted inhibition curve with a large enough effect; inconclusive = small, poorly fitted or top-dose-only effect; inactive = flat fitted curve, though single readings scatter.

Sequence of Phospholipid hydroperoxide glutathione peroxidase GPX4 (Homo sapiens) (P36969 whole entry, looked up): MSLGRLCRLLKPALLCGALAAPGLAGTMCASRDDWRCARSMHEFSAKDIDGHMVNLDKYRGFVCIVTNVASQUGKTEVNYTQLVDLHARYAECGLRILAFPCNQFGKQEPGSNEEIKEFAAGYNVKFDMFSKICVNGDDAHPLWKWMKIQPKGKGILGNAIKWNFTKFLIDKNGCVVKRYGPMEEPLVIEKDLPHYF

In the experiment the target is Phospholipid hydroperoxide glutathione peroxidase GPX4 (Homo sapiens) (UniProt P36969). The experiment in a line: Primary qHTS Assay for Inhibitors of Recombinant Selenoprotein Glutathione Peroxidase 4 (GPX4) (AID 1845192). Note: nearly all actives have a fitted effect of over 65% in size. Particulars: recombinant GPX4, GR-coupled NADPH fluorescence, 15 min; series mostly up to 50 µM. The text has this:
Assay Provider: Elias S.J. Arner MD PhD.
Department of Medical Biochemistry and Biophysics
Karolinska Institutet, Solna, Stockholm, Sweden
Selenoprotein glutathione peroxidases (GPX), like the ubiquitously expressed GPX1 and the ferroptosis modulator GPX4, enact their antioxidant activities by reducing hydroperoxides using glutathione. […] GPX1 and GPX4 inhibitors have thus shown promise as anti-cancer agents. Existing inhibitors are often promiscuous, or modulate GPX activity only indirectly, so novel direct inhibitors identified through screening against GPX1 and GPX4 could be valuable. Here, we developed optimized glutathione reductase (GR)-coupled GPX assays for the biochemical high-throughput screen (HTS) of almost 12,000 compounds with known mechanisms of action. Initial hits were triaged using a GR counter-screen, assessed for isoform specificity using a separate GPX2 assay, and were assessed for general selenocysteine-targeting activity using a thioredoxin reductase (TXNRD1) assay. With this suite of assays, we identified novel GPX1/GPX2- and GPX4-specific inhibitors and can here present a validated pipeline for future discovery research for selenoprotein-targeting agents.
SEQUENCE No. (e.g., 1, 2, 3, etc.); […] (e.g., Cells, Incubation, Reagent, etc.); VALUE; DESCRIPTION.
1; Reagent 1; 3 uL; 333.33 nM GPx4 enzyme or no enzyme control in 1536-well, black, solid Greiner assay plate.
2; Compound; 25 nL; Kalypsis pin tool (Wako USA) equipped with a 1536-well pin head.
3; Incubation; 30 min; room temperature.
4; Reagent 2; 1 uL; 500 nM GR, 5 mM GSH, 2.5 mM NADPH solution
5; Reagent 3; 1 uL; 2.5 mM CHP in 50% EtOH.
6; Detection; Fluorescence; ViewLux microplate reader, excitation 340 nm and emission 450 nm.
7; Incubation; 15 min; room temperature.
8; Detection; Fluorescence; ViewLux microplate reader, excitation 340 nm and emission 450 nm.
NOTES (numbers refer to Sequence numbers above)
1. 3 µL of 333.33 nM GPX4 and 0.016% BSA in assay buffer (50 mM Tris-HCl, 2 mM EDTA (pH 7.5), 150 mM NaCl) was added to columns 3-48 of 1536-well plates using a BioRAPTR Flying Reagent Dispenser (Let's Go Robotics (LGR), Carlsbad, CA). A no-enzyme control (0.01% BSA in TES assay buffer) was added to columns 1-2.
2. 25 nL, library and DMSO controls were added to each well with a pin tool (Kalypsys).
3. The assay plates were incubated for 30 minutes at room temperature.
4. 1 µL of master mix (500 nM glutathione reductase (GR), 5 mM reduced glutathione (GSH), 2.5 mM NADPH in assay buffer) was added.
5. 1 µL of cumene hydroperoxide (CHP) ([2.5 mM] in 50% EtOH) was then added within 5 minutes to initiate the reaction. Final concentrations were: 200 nM GPX4, 1 mM GSH, 0.5 mM CHP, 0.5 mM NADPH, 100 nM GR, 0.01% BSA.
6. Initial fluorescence readout (t=0) at 340/450 nm was measured using a ViewLux multimodal detector (PerkinElmer, Waltham, MA).
8. Endpoint fluorescence readout (t=15) at 340/450 nm was measured 15 min after room temperature incubation.
Consider `COc1cc(C(N)=O)nc(-c2ccccn2)c1O`, for which the Potency result is “inactive”.

In the case of `O=S1(=O)CCN(Cc2cc(NCC3CCOCC3)c3[nH]c(-c4ccccc4)cc3c2)CC1`, the Potency entry is “inactive”. The entry for `CN[C@H]1CC[C@@H](c2ccc(Cl)c(Cl)c2)c2ccccc21` is “inactive”; for `O=C(NO)c1ccc(CC(=O)N(CCO)c2ccccc2)cc1` it is “inactive”. The entry for `Clc1ccc(Nc2nc3ccccc3c3nc(C4CCCCC4)[nH]c23)cc1Cl` is “inactive”. The entry for `COc1cccc(NCCC2(c3ccccc3)CC(C)(C)OC(C)(C)C2)c1` is “inactive”; for `O=C(Nc1cc(C(F)(F)F)cc(C(F)(F)F)c1)c1cnc(Cl)nc1C(F)(F)F` it is “inactive”. Regarding `CCCCNc1ncc(-c2ccc(CN3CCOCC3)cn2)c(NC2CCC(O)CC2)n1` (stereo not given), the Potency entry is “inactive”. The result for `C=C1C(=O)O[C@@H]2C3C(=C(C)[C@@H](O)[C@@H](OC(=O)/C(=C/C)COC(C)=O)[C@@H]12)C(=O)[C@H]1O[C@@]31C` (stereo not given in full) reads “inactive”; that for `C=C1C(=O)O[C@H]2/C=C(/C)[C@@H](OC(C)=O)C/C=C(\C)C[C@@H](OC(=O)/C(=C/C)COC(=O)/C(=C/C)CO)[C@@H]12`, “inactive”. The entry for `Cc1cc(CS(=O)(=O)c2ccccc2)cc(OCc2ccc(CN3CCCC3CO)cc2)c1` (stereo not given) is “inactive”; for `Cc1cccc(C#Cc2cc(F)cc(C#N)c2)n1` it is “inactive”; for `Nc1nc2c(c(N3CC[C@@H](N)C3)n1)CCCc1ccccc1-2` it is “inactive”. The entry for `C=C[C@@]1(C)CCC2C(=CCC3[C@]2(C)CCC[C@@]3(C)C(=O)O)C1` (stereo not given in full) is “inactive”; for `CC1(NC(=O)c2ccc(C#Cc3cccc(F)c3)cn2)COC1` it is “inactive”. As to `O=C1c2ccc(Nc3ccc(F)cc3F)cc2CCc2ccc(OCC(O)CO)cc21` (stereo not given), the Potency entry is “inactive”. The entry for `O=C(O)CC(O)(CC(=O)O)C(=O)O` is “inactive”; for `O=[N+]([O-])c1ccc(Oc2ccc3c(c2)CCC(c2ccccc2)O3)nc1` (stereo not given) it is “inactive”.

Regarding `Cc1ccc(OC[C@H](O)[C@H](C)NC(C)C)c2c1CCC2`, the Potency entry was “inactive”. Take `N#Cc1ccc(COC[C@H]2O[C@@H](n3c(NCc4ccc(Cl)c(Cl)c4)nc4c(N)ncnc43)[C@H](O)[C@@H]2O)cc1`: the Potency result was “inactive”.

Regarding `Nc1nc2c(nc(Br)n2[C@@H]2O[C@@H]3COP(=O)(O)O[C@H]3[C@H]2O)c(=O)[nH]1`, the Potency entry was “inactive”. The result for `C/C(=C\CO[C@@H]1O[C@H](CO[C@H]2OC[C@](O)(CO)[C@H]2O)[C@@H](O)[C@H](O)[C@H]1O)C(C)(C)O` reads “inactive”; that for `NC(N)=NC(=O)c1cnn(-c2cccc3ncccc23)c1C1CC1`, “inactive”; that for `C=C(C)C(=O)O[C@H]1/C(C=O)=C\CC/C(CO)=C/[C@H]2OC(=O)C(=C)[C@@H]2[C@@H]1OC`, “inactive”. As to `CCCn1ncc(CN2CCCC(C(=O)c3cccc(OC(C)C)c3)C2)c1C` (stereo not given), the Potency result was “inactive”. The result for `O=C(N[C@H]1CCN(C(=O)c2cc(C(F)(F)F)cc(C(F)(F)F)c2)[C@H](Cc2ccc(Cl)cc2)C1)c1ccnc2ccccc12` reads “inactive”; that for `CNCCCC1(c2ccccc2)OC(C)(C)c2ccccc21` (stereo not given), “inactive”. For the molecule `COC1CC(=O)C23C(=O)NC(CC(C)C)C2C(C)C(C)=CC3/C=C(\C)CCCC1O` (stereo not given), the Potency entry is “inactive”. The result for `COc1cc2c(cc1OC(C)C)[C@H](c1ccc(Cl)cc1)N(c1ccc(N(C)CC3CCC(N4CCN(C)C(=O)C4)CC3)cc1)C(=O)C2` (stereo not given in full) reads “inactive”. For `O=P(O)(O)OC(CO)CO`, the Potency entry is “inactive”.

With `COc1ccc(CCNCC(O)COc2cccc(C)c2)cc1OC` (stereo not given), the Potency entry was “inactive”.

As to `C=C1C(=O)O[C@@H]2/C=C(\C)CC/C=C(\C)CC[C@@H]12`, the Potency result is “inactive”.

As for `O=C(NCCO)c1cccc(-c2cc(Nc3ccc(OC(F)(F)F)cc3)ncn2)c1`, the Potency result was “inactive”. With `C=Cc1ccccc1`, the Potency entry is “inactive”. The result for `Fc1ccc(-n2cc(CCCCN3CCC4(CC3)OCc3ccccc34)c3ccccc32)cc1` reads “inactive”. On to `O=C(Nc1cccnn1)N1CCN(c2nccc(-c3ccc(F)c(F)c3)n2)CC1`, for which the Potency result was “inactive”.

Turning to `CN1CCC(NC(=O)c2cc(-c3c(O)cc(O)cc3Oc3ccc([N+](=O)[O-])cc3)on2)CC1`, the Potency entry is “inactive”.

As to `Nc1c(CC(=O)O)cccc1C(=O)c1ccccc1`, the Potency result is “inactive”. The entry for `Cc1cnn(-c2ccccc2)c1NC(=O)COCc1ccccc1` is “inactive”. The entry for `CCS(=O)c1nc(-c2cccc(OCc3ccccc3)c2)cc(C(F)(F)F)n1` (stereo not given) is “inactive”.
